Assay [1] can be described thus: qHTS assay to identify small molecule agonists of the TGF-beta/Smad signaling pathway (AID 1346859; active means well fitted activation curve with a large enough effect in the signal ratio in the repeat runs, not every such curve was filed as active; the % refers to the signal ratio; further: series mostly up to about 77 µM). The procedure, abridged:
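Screening used HEK 293T SBE-bla cells at 4,000/well. Test agents: 5 hr, 37 C. Detection: FRET substrate, 2 hr RT, then excitation 405 nm with emissions at 460 and 530 nm.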
On the technique in general: Quantitative high-throughput screening tests each substance at several concentrations.

Assay [2] addresses Thyrotropin-releasing hormone receptor (Homo sapiens) (UniProt P34981). In words: qHTS assay to identify small molecule antagonists of the thyrotropin-releasing hormone receptor (TRHR) signaling pathway (AID 1346877; active means well fitted inhibition curve with a large enough effect in the repeat runs, not every such curve was filed as active; further: series mostly up to about 51 µM). The method in brief: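 Human TRHR in HEK293 cells; inhibition of the intracellular calcium rise triggered by 1 nM TRH was followed by fluorescence over 3 min. Compounds were run at 15 concentrations, three replicates each.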

Assay [3] has the same target. In words: qHTS assay to identify small molecule agonists of the thyrotropin-releasing hormone receptor (TRHR) signaling pathway (AID 1346891; calls by dose curve; further: series mostly up to about 58 µM). The method in brief:
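Readout was intracellular calcium fluorescence in TRHR-Hek293 cells. Cells were incubated 18 h, dye-loaded 2 h at 37 °C, and treated with compound in agonist mode.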

Assay [4] is described as follows: Human pregnane X receptor (PXR) small molecule agonists, qHTS cell viability counter screen (AID 1346977). Further: nearly all actives have a fitted effect of over 50% in size. The procedure, abridged: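 In each well, the PXR reporter HepG2 line was checked for viability: CellTiter-Fluor reagent added 23hr post-dosing, fluorescence read after 1hr incubation at 37C.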
Assay [5] can be described thus: Caspase-3/7 induction in HepG2 cells by small molecules, qHTS assay (AID 1346978). Further: nearly all actives have a fitted effect of over 15% in size. The method in brief: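 Caspase-3/7 induction was measured by Caspase-Glo 3/7 luminescence (30 min, room temperature) after a 17 hr compound exposure of wild-type HepG2 cells seeded at 2,000 per well and pre-incubated 5 hr.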
Assay [6] can be described thus: Caspase-3/7 induction in CHO-K1 cells by small molecules, qHTS cell viability counter screen (AID 1346979). Further: nearly all actives have a fitted effect of over 35% in size. The method in brief: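 Following a 5hr settling period, CHO-K1 cells at 1,500 per well received DMSO-dissolved compounds. Cell viability was quantified 16hr later by CellTiter-Fluor fluorescence, measured after 1hr with reagent at 37C.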
Assay [7] can be described thus: Caspase-3/7 induction in CHO-K1 cells by small molecules, qHTS assay (AID 1346980). Further: nearly all actives have a fitted effect of over 15% in size. The method in brief: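 Luminescent Caspase-Glo 3/7 read (30min, room temperature) quantified apoptosis induction. Cells were wild-type CHO-K1, treated with compound for 17hr at 37 C and 5% CO2.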
Assay [8] in a line: Caspase-3/7 induction in HepG2 cells by small molecules, qHTS cell viability counter screen (AID 1346981). Further: series mostly up to about 92 µM; nearly all actives have a fitted effect of over 30% in size. The procedure, abridged:
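The parent HepG2 line is plated at 2,000 cells per well and rested 5 hr before compound pinning from DMSO stocks. Following a 16-hr treatment at 37 C, a fluorogenic live-cell substrate (CellTiter-Fluor) reports viability after 1 hr.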

In assay [9] the target is Nuclear receptor subfamily 1 group I member 2 (Homo sapiens) (UniProt O75469). In words: Human pregnane X receptor (PXR) small molecule agonists, qHTS assay (AID 1346982). Further: nearly all actives have a fitted effect of over 35% in size. The procedure, abridged:
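After plating in 5% charcoal-stripped FBS and a 5 hr rest, PXR-Luc HepG2 cells received compounds in DMSO. Following 24 hr at 37 C, ONE-Glo was added and light output read.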

Assay [10] addresses Nuclear receptor subfamily 1 group I member 2 (Rattus norvegicus) (UniProt Q9R1A7). In words: Rat pregnane X receptor (rPXR) activation by small molecules, qHTS assay (AID 1346983). Further: nearly all actives have a fitted effect of over 20% in size. To be noted: rPXR luciferase reporter cells, One-Glo luminescence, 24 h; max activation: stronger effect = higher value. The procedure, abridged: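 Luminescent readout (One-Glo luciferase, 30 min room temperature) followed 24 hr compound treatment at 37 C of rPXR cells plated 2,000 per well and preincubated 5hr; qHTS format with compounds delivered in DMSO.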

For assay [11], the target named is Nuclear receptor subfamily 1 group I member 2 (Homo sapiens) (UniProt O75469). In words: CYP3A4 induction through human pregnane X receptor (PXR) by small molecules, qHTS assay (AID 1346984). Further: nearly all actives have a fitted effect of over 40% in size. The procedure, abridged: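 Human PXR activation is tracked via CYP3A4 promoter-luciferase in DPX-2 (HepG2) cells. Compounds treat cells for 24hr at 37C, and luminescence is read after One-Glo.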

The target is the same in assay [12]. In words: Human pregnane X receptor (PXR) activation by small molecules, qHTS assay (AID 1346985). Further: nearly all actives have a fitted effect of over 40% in size. The method in brief: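 DPX-2 cells (HepG2 co-transfected with a PXR response element and a CYP3A4-promoter luciferase construct) were seeded at 2,000 per well, rested 5 hr at 37C, then exposed to DMSO-dissolved compounds for 24 hr. Activation was read as luciferase luminescence.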

Assay [13] has as its target Cytochrome P450 2D6 (Homo sapiens) (UniProt P10635). In words: Cytochrome P450 Family 2 Subfamily D Member 6 (CYP2D6) small molecule antagonists: luciferase reporter qHTS assay (AID 1671196). Further: series mostly up to about 120 µM; nearly all actives have a fitted effect of over 50% in size. The method in brief:
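Quantitative HTS of Tox21 chemicals against CYP2D6 using a luminescent proluciferin substrate. After NADPH addition, 1 h room-temperature reaction; luminescence recorded 20 min post detection reagent.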

Assay [14] concerns the target Cytochrome P450 2C9 (Homo sapiens) (UniProt P11712). In words: Cytochrome P450 Family 2 Subfamily C Member 9 (CYP2C9) small molecule antagonists: luciferase reporter qHTS assay (AID 1671198). Further: series mostly up to about 120 µM; nearly all actives have a fitted effect of over 50% in size. The procedure, abridged:
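Enzyme-substrate mix preincubated with compound 10 min at room temperature; reaction started with NADPH regeneration solution, 1 h 37C. Luminescent luciferin product read after 20 min detection reagent.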
(In a reporter assay the amount or activity of a reporter protein is the signal.)

Assay [15] has as its target Cytochrome P450 1A2 (Homo sapiens) (UniProt P05177). In words: Cytochrome P450 Family 1 Subfamily A Member 2 (CYP1A2) small molecule antagonists: luciferase reporter qHTS assay (AID 1671199). Further: series mostly up to about 120 µM; nearly all actives have a fitted effect of over 50% in size. The procedure, abridged:
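Quantitative high-throughput format using the P450-Glo CYP1A2 system. Reaction initiated by NADPH regeneration solution, 1 h at room temperature, then stopped with detection reagent; luminescence measured 20 min later.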

Assay [16] has as its target Voltage-gated inwardly rectifying potassium channel KCNH2 (Homo sapiens) (UniProt Q12809). In words: Human Ether-a-go-go-Related Gene (hERG) channel small molecule antagonists: fluorescence cell-based qHTS assay (AID 1671200). The method in brief: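 In this thallium-flux screen, overnight-cultured U2OS cells bearing the channel are dye-loaded in darkness for an hour, rested 10 min at room temperature, and then monitored kinetically at 480/540 nm for two minutes post-stimulus.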
In general terms: hERG is a cardiac potassium channel; its block is linked to QT prolongation.

Assay [17] has as its target Cytochrome P450 3A4 (Homo sapiens) (UniProt P08684). In words: Cytochrome P450 Family 3 Subfamily A Member 4 (CYP3A4) small molecule antagonists: luciferase reporter qHTS assay (AID 1671201). The method in brief: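 CYP3A4 activity was followed with a P450-Glo proluciferin substrate. Test compounds in DMSO were preincubated 10 min; NADPH regeneration then ran 1 h, and light output was read 20 min after detection reagent.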

Assay [18] concerns the target Cytochrome P450 2C19 (Homo sapiens) (UniProt P33261). In words: Cytochrome P450 Family 2 Subfamily C Member 19 (CYP2C19) small molecule antagonists: luciferase reporter qHTS assay (AID 1671197). Further: nearly all actives have a fitted effect of over 65% in size. Further: potency means the concentration at half of the fitted maximal effect. The procedure, abridged:
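Light output is proportional to CYP2C19 activity: proluciferin substrate is converted to luciferin, then detected by a luciferin detection reagent that also stops the 1 h, 37C NADPH-driven reaction. Ketoconazole serves as positive control.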

Structures are written as SMILES. Unmarked numbers belong to inactive results. Records with an inconclusive call do not appear. Active and inactive are the calls of the source. Unless noted, the call rests on the fitted dose curve; in most records, active means well fitted curve in the direction sought with a large enough effect in the repeat runs; inconclusive means weak or mixed curves; inactive means no such curve, though single readings can be large; an effect the other way counts as inactive or inconclusive.
On the % scale 0 is the no-effect control and ±100 the full control effect.

Chain of Cytochrome P450 1A2 (Homo sapiens) (P05177 whole entry, looked up): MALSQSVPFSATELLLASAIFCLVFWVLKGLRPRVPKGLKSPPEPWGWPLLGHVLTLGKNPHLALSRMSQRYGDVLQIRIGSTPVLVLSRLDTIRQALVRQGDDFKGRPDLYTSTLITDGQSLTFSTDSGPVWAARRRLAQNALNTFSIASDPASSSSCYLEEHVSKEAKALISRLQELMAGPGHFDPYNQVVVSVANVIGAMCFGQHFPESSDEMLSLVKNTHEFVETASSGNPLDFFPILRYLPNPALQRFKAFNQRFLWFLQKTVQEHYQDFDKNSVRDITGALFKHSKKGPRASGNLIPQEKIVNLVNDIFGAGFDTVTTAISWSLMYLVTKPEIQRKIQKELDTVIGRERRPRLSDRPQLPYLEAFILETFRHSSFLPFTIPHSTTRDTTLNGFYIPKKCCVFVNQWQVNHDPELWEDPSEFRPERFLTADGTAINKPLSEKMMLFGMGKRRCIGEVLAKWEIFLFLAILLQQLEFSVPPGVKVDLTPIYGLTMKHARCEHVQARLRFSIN
Chain of Thyrotropin-releasing hormone receptor (Homo sapiens) (P34981 whole entry, looked up): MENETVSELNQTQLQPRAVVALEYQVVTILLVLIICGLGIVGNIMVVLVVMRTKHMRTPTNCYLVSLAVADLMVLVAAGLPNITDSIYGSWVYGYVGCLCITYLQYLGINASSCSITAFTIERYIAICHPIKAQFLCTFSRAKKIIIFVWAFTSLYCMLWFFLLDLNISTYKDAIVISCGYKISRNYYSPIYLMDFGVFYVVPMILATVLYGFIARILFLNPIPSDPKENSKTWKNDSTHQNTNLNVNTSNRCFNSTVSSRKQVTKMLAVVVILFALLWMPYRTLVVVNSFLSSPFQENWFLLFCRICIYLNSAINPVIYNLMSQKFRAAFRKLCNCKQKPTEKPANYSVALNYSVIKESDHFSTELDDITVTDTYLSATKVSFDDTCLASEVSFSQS
Chain of Voltage-gated inwardly rectifying potassium channel KCNH2 (Homo sapiens) (Q12809 whole entry, looked up): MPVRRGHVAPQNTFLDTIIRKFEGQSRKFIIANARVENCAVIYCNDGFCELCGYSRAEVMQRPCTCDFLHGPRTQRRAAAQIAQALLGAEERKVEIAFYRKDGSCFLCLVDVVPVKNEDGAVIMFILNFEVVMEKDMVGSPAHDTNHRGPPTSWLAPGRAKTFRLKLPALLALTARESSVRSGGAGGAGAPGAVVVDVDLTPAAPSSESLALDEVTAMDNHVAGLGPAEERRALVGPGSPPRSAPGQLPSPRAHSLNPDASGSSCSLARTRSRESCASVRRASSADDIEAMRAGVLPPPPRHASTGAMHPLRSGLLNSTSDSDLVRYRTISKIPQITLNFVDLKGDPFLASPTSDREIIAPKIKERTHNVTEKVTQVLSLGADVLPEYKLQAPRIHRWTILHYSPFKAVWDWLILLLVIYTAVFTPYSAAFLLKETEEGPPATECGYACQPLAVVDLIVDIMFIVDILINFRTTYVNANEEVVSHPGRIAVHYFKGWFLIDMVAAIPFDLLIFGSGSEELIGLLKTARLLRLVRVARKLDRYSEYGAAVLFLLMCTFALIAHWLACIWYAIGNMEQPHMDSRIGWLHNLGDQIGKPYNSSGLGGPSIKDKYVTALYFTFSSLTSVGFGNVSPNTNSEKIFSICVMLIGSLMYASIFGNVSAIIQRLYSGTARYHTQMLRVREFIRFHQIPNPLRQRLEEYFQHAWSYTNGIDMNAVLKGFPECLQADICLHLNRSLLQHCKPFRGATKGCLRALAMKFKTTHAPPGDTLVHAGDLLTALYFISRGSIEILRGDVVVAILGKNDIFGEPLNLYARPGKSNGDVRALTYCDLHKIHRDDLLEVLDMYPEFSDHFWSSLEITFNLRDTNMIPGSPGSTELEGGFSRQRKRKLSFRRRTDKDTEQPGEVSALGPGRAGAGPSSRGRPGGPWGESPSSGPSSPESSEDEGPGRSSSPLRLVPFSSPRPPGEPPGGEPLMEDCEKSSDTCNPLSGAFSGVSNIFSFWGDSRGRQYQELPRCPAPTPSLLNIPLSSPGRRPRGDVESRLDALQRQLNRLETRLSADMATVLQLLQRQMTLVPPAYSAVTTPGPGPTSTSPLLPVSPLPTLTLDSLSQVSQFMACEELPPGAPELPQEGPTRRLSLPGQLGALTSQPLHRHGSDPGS
Chain of Cytochrome P450 2D6 (Homo sapiens) (P10635 whole entry, looked up): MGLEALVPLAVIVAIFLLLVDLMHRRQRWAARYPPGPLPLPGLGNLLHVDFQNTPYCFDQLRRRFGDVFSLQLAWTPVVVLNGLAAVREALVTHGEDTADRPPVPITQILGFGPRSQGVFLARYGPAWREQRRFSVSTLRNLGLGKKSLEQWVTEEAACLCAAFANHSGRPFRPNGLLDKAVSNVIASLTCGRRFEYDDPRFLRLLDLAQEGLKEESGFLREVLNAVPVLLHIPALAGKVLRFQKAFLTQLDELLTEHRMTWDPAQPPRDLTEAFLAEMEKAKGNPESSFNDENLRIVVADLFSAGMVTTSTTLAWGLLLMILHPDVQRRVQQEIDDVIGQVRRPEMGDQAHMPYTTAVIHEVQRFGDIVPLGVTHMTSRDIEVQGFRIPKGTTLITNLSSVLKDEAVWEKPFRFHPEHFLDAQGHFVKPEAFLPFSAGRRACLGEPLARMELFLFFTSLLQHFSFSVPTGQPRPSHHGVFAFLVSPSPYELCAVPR
Chain of Cytochrome P450 2C9 (Homo sapiens) (P11712 whole entry, looked up): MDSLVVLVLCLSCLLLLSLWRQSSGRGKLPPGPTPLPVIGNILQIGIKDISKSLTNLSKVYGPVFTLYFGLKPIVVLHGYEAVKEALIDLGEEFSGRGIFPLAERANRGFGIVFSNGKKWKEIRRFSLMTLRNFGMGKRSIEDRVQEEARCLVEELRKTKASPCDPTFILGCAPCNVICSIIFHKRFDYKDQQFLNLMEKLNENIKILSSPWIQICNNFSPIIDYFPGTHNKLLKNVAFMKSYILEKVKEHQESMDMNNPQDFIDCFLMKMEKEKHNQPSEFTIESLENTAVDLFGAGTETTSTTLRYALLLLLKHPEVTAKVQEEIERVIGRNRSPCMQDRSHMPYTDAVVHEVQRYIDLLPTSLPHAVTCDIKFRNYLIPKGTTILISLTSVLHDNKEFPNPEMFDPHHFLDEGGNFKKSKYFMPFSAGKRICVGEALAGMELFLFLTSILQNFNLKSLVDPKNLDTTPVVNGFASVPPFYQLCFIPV
Chain of Cytochrome P450 3A4 (Homo sapiens) (P08684 whole entry, looked up): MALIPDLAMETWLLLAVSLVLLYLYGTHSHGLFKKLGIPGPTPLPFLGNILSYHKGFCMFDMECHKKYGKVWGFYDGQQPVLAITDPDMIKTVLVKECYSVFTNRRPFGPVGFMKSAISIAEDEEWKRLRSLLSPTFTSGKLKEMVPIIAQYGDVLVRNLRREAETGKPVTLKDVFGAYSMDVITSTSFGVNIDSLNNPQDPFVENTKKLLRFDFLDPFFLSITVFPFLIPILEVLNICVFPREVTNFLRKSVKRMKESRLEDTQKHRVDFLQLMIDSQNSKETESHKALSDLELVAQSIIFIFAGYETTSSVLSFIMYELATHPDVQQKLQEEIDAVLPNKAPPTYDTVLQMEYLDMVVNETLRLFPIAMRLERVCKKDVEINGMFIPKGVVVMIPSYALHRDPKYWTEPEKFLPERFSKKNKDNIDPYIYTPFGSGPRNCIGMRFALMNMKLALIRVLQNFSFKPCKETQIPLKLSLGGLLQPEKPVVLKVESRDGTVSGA
Chain of Cytochrome P450 2C19 (Homo sapiens) (P33261 whole entry, looked up): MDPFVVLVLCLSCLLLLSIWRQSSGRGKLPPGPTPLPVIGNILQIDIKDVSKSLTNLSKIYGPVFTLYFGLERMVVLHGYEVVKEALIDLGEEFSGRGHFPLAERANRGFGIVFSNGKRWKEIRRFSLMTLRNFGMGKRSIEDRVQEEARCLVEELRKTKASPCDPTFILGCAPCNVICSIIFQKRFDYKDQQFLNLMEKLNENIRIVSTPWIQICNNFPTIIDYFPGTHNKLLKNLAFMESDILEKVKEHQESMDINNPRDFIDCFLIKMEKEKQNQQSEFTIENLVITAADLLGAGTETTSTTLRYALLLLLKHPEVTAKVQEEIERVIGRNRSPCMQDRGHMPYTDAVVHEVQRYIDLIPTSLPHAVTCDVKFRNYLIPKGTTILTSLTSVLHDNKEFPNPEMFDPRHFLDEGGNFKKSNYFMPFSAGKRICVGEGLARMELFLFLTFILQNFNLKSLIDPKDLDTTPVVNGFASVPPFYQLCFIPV
Chain of Nuclear receptor subfamily 1 group I member 2 (Homo sapiens) (O75469 whole entry, looked up): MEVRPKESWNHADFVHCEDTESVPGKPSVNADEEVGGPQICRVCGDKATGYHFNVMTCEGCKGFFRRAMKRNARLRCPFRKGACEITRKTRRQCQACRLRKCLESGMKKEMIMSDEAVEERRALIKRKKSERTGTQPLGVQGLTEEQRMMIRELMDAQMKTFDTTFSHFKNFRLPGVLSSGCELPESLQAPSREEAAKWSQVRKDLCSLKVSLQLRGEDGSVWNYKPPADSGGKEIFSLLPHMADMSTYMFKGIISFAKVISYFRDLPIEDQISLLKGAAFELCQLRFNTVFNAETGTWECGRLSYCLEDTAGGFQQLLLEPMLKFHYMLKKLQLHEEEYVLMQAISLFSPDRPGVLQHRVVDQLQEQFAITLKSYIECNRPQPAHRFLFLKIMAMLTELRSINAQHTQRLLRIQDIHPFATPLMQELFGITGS
Chain of Nuclear receptor subfamily 1 group I member 2 (Rattus norvegicus) (Q9R1A7 whole entry, looked up): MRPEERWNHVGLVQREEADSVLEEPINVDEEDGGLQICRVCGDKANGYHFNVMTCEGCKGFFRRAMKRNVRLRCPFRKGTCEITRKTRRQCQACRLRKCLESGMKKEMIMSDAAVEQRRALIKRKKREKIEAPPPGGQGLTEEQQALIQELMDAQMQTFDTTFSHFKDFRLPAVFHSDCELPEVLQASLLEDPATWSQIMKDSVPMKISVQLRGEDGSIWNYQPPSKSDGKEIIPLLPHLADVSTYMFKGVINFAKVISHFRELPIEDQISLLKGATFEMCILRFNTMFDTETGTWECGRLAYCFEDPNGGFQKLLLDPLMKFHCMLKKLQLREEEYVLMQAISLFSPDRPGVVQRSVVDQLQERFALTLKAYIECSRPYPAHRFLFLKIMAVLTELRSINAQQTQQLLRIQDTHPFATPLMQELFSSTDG

On to `O=C(OOC(=O)c1ccccc1)c1ccccc1`, for which the call in [1], in [2], in [4], in assay [5], in assay [7] and in assay [8] was inactive. Besides, the compound was called inactive in [11] and in [12]. The Potency result in assay [3], in assay [6], in assay [9], in assay [13], in [14] and in [15] was “inactive” in each case. For the same compound, the Potency result in assay [16] and in [17] was “inactive” throughout. In addition, the max activation in assay [10] is -2.52%.
In the case of `CCN(CC)CC(=O)Oc1ccc(NC(C)=O)cc1`, the result in [1], in assay [2], in assay [4], in [5], in assay [7] and in assay [8] was inactive. The Potency result in assay [3], in assay [6], in assay [9], in assay [13], in [18] and in assay [14] was “inactive” in each case. The Potency entry in assay [15], in assay [16] and in assay [17] was “inactive” in each case.
Consider `CC(=O)c1c(C)cc(C(C)(C)C)cc1C`, for which the call in [1], in assay [2], in [4], in assay [5], in assay [7] and in assay [8] was inactive. In addition, the Potency result in [3], in [6], in assay [9], in assay [13], in assay [14] and in assay [16] was “inactive” each time. In assay [17], the Potency entry was “inactive”. For the same compound, in assay [18], the Potency is 71 µM (active).
`COc1ccccc1N1CCN(CC(O)COc2cc(OC)c(OC)c(OC)c2)CC1` (configuration not stated): the outcome in assay [1], in assay [2], in assay [4], in assay [5], in assay [7] and in [8] was inactive. In addition, the Potency entry in assay [3], in assay [6], in assay [9], in [13], in assay [18] and in assay [16] was “inactive” each time. The Potency result in assay [17] was “inactive”.
For `CC(C)=CCC/C(C)=C\C#N`, the compound was called inactive in [1], in assay [2], in assay [4], in assay [5], in assay [7] and in [8]. The Potency entry in assay [3], in [6], in [9], in [13], in assay [14] and in assay [16] was “inactive” each time. Further, the Potency in assay [18] is 39.9 µM (active).
In the case of `CC(C)CC(O)Cc1ccccc1` (configuration not stated), the call in [1], in assay [2], in assay [4], in [5], in [7] and in assay [8] was inactive. For the same compound, the Potency result in assay [3], in assay [6], in assay [9], in assay [13] and in [16] was “inactive” throughout. In addition, the Potency in assay [18] was 71 µM (active).
As for `CCCCCCCCOCCC#N`, the compound was called inactive in assay [1], in assay [2], in [4], in assay [5], in [7] and in assay [8]. In addition, the Potency result in [3], in assay [6], in assay [9], in assay [13], in assay [18] and in assay [14] was “inactive” in each case. The Potency result in [15], in assay [16] and in assay [17] was “inactive” throughout.
For the compound `CC1(C)CC(N)CC(C)(C)N1`, the compound was called inactive in [1], in assay [2], in assay [4], in assay [5], in assay [7] and in [8]. Also, the Potency entry in assay [3], in assay [6], in assay [9], in [13], in [18] and in assay [14] was “inactive” throughout. For the same compound, the Potency entry in assay [15] and in assay [16] was “inactive” throughout.
As for `C=CCN(CC=C)CC=C`, the call in [1], in assay [2], in [4], in [5], in assay [7] and in assay [8] was inactive. For the same compound, the Potency entry in assay [3], in assay [6], in assay [9], in assay [13], in [18] and in assay [15] was “inactive” each time. Also, the Potency entry in assay [16] and in assay [17] was “inactive” throughout.
